Reference: PubChem BioAssay (EPA / NIEHS)
Some structures have more than one record in an assay (separate samples or runs), and their calls can disagree. The source made the active and inactive calls. The calls were made as follows: active = hit-call score of the fitted dose curve at least 0.9, where 1 is the maximum; inactive = score below 0.9.

Read-out: Plasminogen activator inhibitor-1 (PAI1), SERPINE1 (gene 5054)
Test: BSK_BE3C_PAI1: BioMAP Diversity Plus: BE3C Assay for Plasminogen activator inhibitor-1 (PAI1) Biomarker Activity (AID 2283037)
Conditions: primary human bronchial epithelial cells; actives raise or lower the signal
Summary of the method: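 In this multiplexed primary-cell system, bronchial epithelial cells receive test chemical and are sampled at 24 h. PAI-1 is read by ELISA, with DMSO serving as negative control for bidirectional fitting.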

**Q.** For `O=C(Oc1ccccc1)c1ccccc1C(=O)Oc1ccccc1`, which outcome is on record?
**A.** Its outcome is “inactive”.

**Q.** With `Oc1ccc(/C=C/c2cc(O)cc(O)c2)cc1` as the compound, how does the outcome read?
**A.** The outcome was “inactive”.

**Q.** Which outcome does the source give for `CCCCCCCO` here?
**A.** The outcome was “inactive”.

**Q.** For `C=CC(=O)OCC(C)OCC(C)OCC(C)OC(=O)C=C` (stereo not given), which outcome is on record?
**A.** The outcome was “inactive”.

Read-out: urokinase plasminogen activator (uPA), PLAU (gene 5328)
Test: BSK_BE3C_uPA: BioMAP Diversity Plus: BE3C Assay for urokinase plasminogen activator (uPA) Biomarker Activity (AID 2283038);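 as to outcome: uPA protein level quantified by ELISA in cell cultures; uPA read one day after compound addition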
Conditions: primary human bronchial epithelial cells; actives raise or lower the signal
Summary of the method: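 ELISA for uPA on human primary bronchial epithelial cultures 24 h post-treatment, gain or loss against DMSO. Parallel SRB staining (0.1% after 10% TCA fixation, 560 nm) assessed overt cytotoxicity.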

**Q.** How did the outcome turn out when `COc1ccc(C(=O)c2ccccc2)c(O)c1` was run?
**A.** Its outcome is “inactive”.

**Q.** How did the outcome turn out when `CC(C)CCCCCOC(=O)CS` was run?
**A.** The outcome was “inactive”.

**Q.** For `Nc1ccc(C(=O)O)cc1`, which outcome is on record?
**A.** The outcome was “inactive”.

**Q.** How did the outcome turn out when `CC(Cl)COP(=O)(OCC(C)Cl)OCC(C)Cl` (stereo not given) was run?
**A.** Its outcome is “inactive”.

**Q.** How did the outcome turn out when `CCc1cccc(C)c1N(C(=O)CS(=O)(=O)O)C(C)COC` (stereo not given) was run?
**A.** The outcome was “inactive”.

**Q.** `CCCCCCCCC(CO)CCCCCC` (stereo not given) was tested. Which outcome did it give?
**A.** Its outcome is “inactive”.

**Q.** How did the outcome turn out when `CC1=CC=C(C(C)C)CC1` was run?
**A.** Its outcome is “inactive”.

**Q.** Which outcome does the source give for `C=CC(=O)OCCCCCCCC(C)C` here?
**A.** Its outcome is “inactive”.

**Q.** How did the outcome turn out when `Fc1ccc(Br)cc1` was run?
**A.** The outcome was “inactive”.

**Q.** With `CCCCCCCCCCCC(C)=O` as the compound, how does the outcome read?
**A.** The outcome was “inactive”.

**Q.** Which outcome does the source give for `C=CC(=O)NCOCCCC` here?
**A.** The outcome was “inactive”.

**Q.** For `CC(C)[N+](C)(CCOC(=O)C1c2ccccc2Oc2ccccc21)C(C)C`, which outcome is on record?
**A.** The outcome was “inactive”.

**Q.** With `Oc1c(Cl)cc(Cl)c(Cl)c1Cl` as the compound, how does the AC50 read?
**A.** The AC50 was 6.07 µM (active).

**Q.** How did the outcome turn out when `C=C(C)C(=O)OCCCCCCCCCCCC` was run?
**A.** The outcome was “inactive”.

**Q.** For `Clc1cc(Cl)c(Cl)c(Cl)c1Cl`, which outcome is on record?
**A.** The outcome was “inactive”.

**Q.** `CCOC(=O)/C=C\C(=O)OCC` was tested. Which outcome did it give?
**A.** The outcome was “inactive”.

**Q.** With `CC(C)C(=O)OCCc1ccccc1` as the compound, how does the outcome read?
**A.** Its outcome is “inactive”.

**Q.** `CCOC(=O)C1=NN(c2ccc(Cl)cc2Cl)C(C)(C(=O)OCC)C1` (stereo not given) was tested. Which outcome did it give?
**A.** The outcome was “inactive”.

**Q.** For `C=CCCCCCCCCC=O`, which outcome is on record?
**A.** Its outcome is “inactive”.

**Q.** Which outcome does the source give for `Nc1nc(N)nc(-c2ccccc2)n1` here?
**A.** The outcome was “inactive”.

**Q.** Which outcome does the source give for `c1ccc(Nc2cccc3ccccc23)cc1` here?
**A.** Its outcome is “inactive”.

**Q.** With `CCCCCCOC(=O)CCCCC(=O)OCCCCCC` as the compound, how does the outcome read?
**A.** The outcome was “inactive”.

**Q.** For `COC(OC)(C(=O)c1ccccc1)c1ccccc1`, which outcome is on record?
**A.** The outcome was “inactive”.

**Q.** Which outcome does the source give for `Cc1c(O)cccc1O` here?
**A.** The outcome was “inactive”.

**Q.** For `CC/C=C\C/C=C\C/C=C\CCCCCCCC(=O)OC`, which AC50 is on record?
**A.** Its AC50 is 29.8 µM (active).

**Q.** Which outcome does the source give for `CC(c1cc(C(C)(C)C)cc(C(C)(C)C)c1O)c1cc(C(C)(C)C)cc(C(C)(C)C)c1O` here?
**A.** Its outcome is “inactive”.

**Q.** For `O=C(Oc1ccccc1)c1ccccc1C(=O)Oc1ccccc1`, which outcome is on record?
**A.** Its outcome is “inactive”.

**Q.** `Oc1ccc(/C=C/c2cc(O)cc(O)c2)cc1` was tested. Which outcome did it give?
**A.** The outcome was “inactive”.

**Q.** With `CCCCCCCO` as the compound, how does the outcome read?
**A.** The outcome was “inactive”.

**Q.** How did the outcome turn out when `C=CC(=O)OCC(C)OCC(C)OCC(C)OC(=O)C=C` (stereo not given) was run?
**A.** The outcome was “inactive”.

Read-out: Urokinase-type plasminogen activator receptor (uPAR), PLAUR (gene 5329)
Test: BSK_BE3C_uPAR: BioMAP Diversity Plus: BE3C Assay for Urokinase-type plasminogen activator receptor (uPAR) Biomarker Activity (AID 2283039);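 as to outcome: uPAR protein level measured by ELISA on the cells; cells exposed to compound for one day before measurement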
Conditions: primary human bronchial epithelial cells; actives raise or lower the signal
Summary of the method: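 Chemically treated human bronchial epithelial cells (lung primary) are assayed for uPAR by ELISA after 24 h, with data fitted in both directions using DMSO as negative control.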

**Q.** With `COc1ccc(C(=O)c2ccccc2)c(O)c1` as the compound, how does the outcome read?
**A.** The outcome was “inactive”.

**Q.** With `CC(C)CCCCCOC(=O)CS` as the compound, how does the outcome read?
**A.** Its outcome is “inactive”.

**Q.** How did the outcome turn out when `Nc1ccc(C(=O)O)cc1` was run?
**A.** Its outcome is “inactive”.

**Q.** For `CC(Cl)COP(=O)(OCC(C)Cl)OCC(C)Cl` (stereo not given), which outcome is on record?
**A.** Its outcome is “inactive”.

**Q.** `CCc1cccc(C)c1N(C(=O)CS(=O)(=O)O)C(C)COC` (stereo not given) was tested. Which outcome did it give?
**A.** The outcome was “inactive”.

**Q.** `CCCCCCCCC(CO)CCCCCC` (stereo not given) was tested. Which outcome did it give?
**A.** Its outcome is “inactive”.

**Q.** With `CC1=CC=C(C(C)C)CC1` as the compound, how does the outcome read?
**A.** Its outcome is “inactive”.

**Q.** With `C=CC(=O)OCCCCCCCC(C)C` as the compound, how does the outcome read?
**A.** Its outcome is “inactive”.

**Q.** How did the outcome turn out when `Fc1ccc(Br)cc1` was run?
**A.** The outcome was “inactive”.

**Q.** `CCCCCCCCCCCC(C)=O` was tested. Which outcome did it give?
**A.** The outcome was “inactive”.

**Q.** For `C=CC(=O)NCOCCCC`, which outcome is on record?
**A.** The outcome was “inactive”.

**Q.** `CC(C)[N+](C)(CCOC(=O)C1c2ccccc2Oc2ccccc21)C(C)C` was tested. Which outcome did it give?
**A.** Its outcome is “inactive”.

**Q.** `Oc1c(Cl)cc(Cl)c(Cl)c1Cl` was tested. Which AC50 did it give?
**A.** The AC50 was 20 µM (active).

**Q.** `C=C(C)C(=O)OCCCCCCCCCCCC` was tested. Which outcome did it give?
**A.** The outcome was “inactive”.

**Q.** With `Clc1cc(Cl)c(Cl)c(Cl)c1Cl` as the compound, how does the outcome read?
**A.** The outcome was “inactive”.

**Q.** `CCOC(=O)/C=C\C(=O)OCC` was tested. Which outcome did it give?
**A.** The outcome was “inactive”.

**Q.** How did the outcome turn out when `CC(C)C(=O)OCCc1ccccc1` was run?
**A.** Its outcome is “inactive”.

**Q.** For `CCOC(=O)C1=NN(c2ccc(Cl)cc2Cl)C(C)(C(=O)OCC)C1` (stereo not given), which outcome is on record?
**A.** The outcome was “inactive”.

**Q.** For `C=CCCCCCCCCC=O`, which outcome is on record?
**A.** Its outcome is “inactive”.

**Q.** How did the outcome turn out when `Nc1nc(N)nc(-c2ccccc2)n1` was run?
**A.** Its outcome is “inactive”.

**Q.** Which AC50 does the source give for `c1ccc(Nc2cccc3ccccc23)cc1` here?
**A.** The AC50 was 35.2 µM (active).

**Q.** What about the outcome of the same compound?
**A.** Its outcome is “inactive”.

**Q.** Which outcome does the source give for `CCCCCCOC(=O)CCCCC(=O)OCCCCCC` here?
**A.** The outcome was “inactive”.

**Q.** Which outcome does the source give for `COC(OC)(C(=O)c1ccccc1)c1ccccc1` here?
**A.** Its outcome is “inactive”.

**Q.** `Cc1c(O)cccc1O` was tested. Which outcome did it give?
**A.** Its outcome is “inactive”.

**Q.** Which AC50 does the source give for `CC/C=C\C/C=C\C/C=C\CCCCCCCC(=O)OC` here?
**A.** Its AC50 is 28.8 µM (active).

**Q.** `CC(c1cc(C(C)(C)C)cc(C(C)(C)C)c1O)c1cc(C(C)(C)C)cc(C(C)(C)C)c1O` was tested. Which outcome did it give?
**A.** The outcome was “inactive”.

**Q.** Which outcome does the source give for `O=C(Oc1ccccc1)c1ccccc1C(=O)Oc1ccccc1` here?
**A.** Its outcome is “inactive”.

**Q.** `Oc1ccc(/C=C/c2cc(O)cc(O)c2)cc1` was tested. Which AC50 did it give?
**A.** Its AC50 is 11.1 µM (active).

**Q.** `CCCCCCCO` was tested. Which outcome did it give?
**A.** The outcome was “inactive”.

**Q.** How did the outcome turn out when `C=CC(=O)OCC(C)OCC(C)OCC(C)OC(=O)C=C` (stereo not given) was run?
**A.** The outcome was “inactive”.
